Data published in PubChem BioAssay (NCI).
This is part of a sample that, as a whole, favours compounds with a hit. Of some 79,000 tested, about 15% had one in any assay. The source made the active and inactive calls. Cut-off read from the data, not from the text of the source: active = growth inhibition above about 70%; inactive = the rest.

Experiments:
[1] = NCI Yeast Anticancer Drug Screen. Data for the rad52 strain (AID 147);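 note: 0% = growth of vehicle-treated control cultures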; conditions: S. cerevisiae rad52 mutant growth inhibition, hits give high values
Procedure, shortened: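 Vehicle-treated cultures served as the reference for growth inhibition of compound-exposed yeast bearing a DNA repair mutation.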

[2] = NCI Yeast Anticancer Drug Screen. Data for the wt1 strain (AID 149);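 note: 0% = growth of vehicle-treated wt1 cultures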; conditions: S. cerevisiae wt1 strain (SPY 50644) growth inhibition, hits give high values
Procedure, shortened: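 Measured: growth of wt1 yeast under compound versus vehicle treatment, reported as inhibition.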

[3] = NCI Yeast Anticancer Drug Screen. Data for the rad50EPP+ strain (AID 151);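 note: 0% = growth of vehicle-treated control cultures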; conditions: S. cerevisiae rad50 mutant strain, hits give high values
Procedure, shortened: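 In this screen, rad50EPP+ yeast were exposed to compounds. Growth inhibition was scored against vehicle-treated controls.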

[4] = NCI Yeast Anticancer Drug Screen. Data for the rad50 strain (AID 155);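 note: 0% = growth of vehicle-only cultures of the same strain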; conditions: S. cerevisiae rad50 strain growth inhibition, hits give high values
Procedure, shortened: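 Growth of the mutant yeast was measured after compound exposure and referenced to vehicle-treated cultures.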

[5] = NCI Yeast Anticancer Drug Screen. Data for the mec2-1 strain (AID 157); conditions: S. cerevisiae mec2-1 strain, hits give high values
Procedure, shortened: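 Vehicle-treated cultures served as reference for growth inhibition of compound-exposed mec2-1 yeast.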

[6] = NCI Yeast Anticancer Drug Screen. Data for the rad14 strain (AID 159);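 note: 0% = growth of vehicle-treated control cultures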; conditions: S. cerevisiae rad14 strain growth inhibition, hits give high values
Procedure, shortened: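 Here, inhibition of yeast growth was measured after compound exposure, using a strain with a genetic defect in DNA damage repair and vehicle-treated cultures as the reference.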

[7] = NCI Yeast Anticancer Drug Screen. Data for the sgs1 mgt1 strain (AID 161);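 note: 0% = growth of cultures given vehicle only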; conditions: S. cerevisiae sgs1 mgt1 strain, hits give high values
Procedure, shortened: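 Test agents were incubated with a DNA-repair-mutant yeast strain. Growth was then read and compared against vehicle-treated controls.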

[8] = NCI Yeast Anticancer Drug Screen. Data for the CLN2oe strain (AID 163);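 note: 0% = growth of vehicle-only control cultures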; conditions: S. cerevisiae CLN2oe strain, hits give high values
Procedure, shortened: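 Inhibition relative to vehicle-treated yeast is reported. Cells: strain with genetic alteration in cell-cycle control, grown with compound.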

[9] = NCI Yeast Anticancer Drug Screen. Data for the cln2 rad14 strain (AID 165);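 note: 0% = growth equal to vehicle treated cultures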; conditions: S. cerevisiae cln2 rad14 strain, hits give high values
Procedure, shortened: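 Each compound was tested on cln2 rad14 yeast. Inhibition of growth was calculated against vehicle-exposed controls.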

[10] = NCI Yeast Anticancer Drug Screen. Data for the bub3 strain (AID 167); conditions: S. cerevisiae bub3 mutant strain, hits give high values
Procedure, shortened: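 Whole-cell yeast assay. The mutant strain was incubated with compounds, and growth inhibition was determined by comparison with vehicle-treated cells.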

[11] = NCI Yeast Anticancer Drug Screen. Data for the wt2 strain (AID 169);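 note: 0% = growth of vehicle-treated yeast cultures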; conditions: S. cerevisiae wt2 strain growth inhibition, hits give high values
Procedure, shortened: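 Inhibition of yeast growth was determined after compound treatment, normalised to controls receiving only vehicle.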

[12] = NCI Yeast Anticancer Drug Screen. Data for the mlh1 strain (AID 171);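 note: 0% = growth of vehicle-treated control cultures of the same strain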; conditions: S. cerevisiae mlh1 strain growth inhibition, hits give high values
Procedure, shortened: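 Vehicle-normalised growth inhibition of a repair- or checkpoint-altered yeast strain following compound treatment.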

[13] = NCI Yeast Anticancer Drug Screen. Data for the sgs1 strain (AID 173);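 note: 0% = growth of vehicle-only control cultures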; conditions: S. cerevisiae sgs1 mutant, hits give high values
Procedure, shortened: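 Screen format: yeast with repair or checkpoint alterations, compound exposure, growth read relative to vehicle.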

[14] = NCI Yeast Anticancer Drug Screen. Data for the mlh1 rad18 strain (AID 175); conditions: S. cerevisiae mlh1 rad18 strain growth inhibition, hits give high values
Procedure, shortened: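 Vehicle-treated cultures served as the reference for growth inhibition in a yeast strain carrying DNA damage repair alterations exposed to each compound.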

[15] = NCI Yeast Anticancer Drug Screen. Data for the rad18 strain (AID 177); conditions: S. cerevisiae rad18 mutant growth inhibition, hits give high values
Procedure, shortened: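 Test articles were incubated with altered yeast defective in DNA damage repair. Results are given as inhibition of growth versus vehicle.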

[16] = at 5.0 µM (retest, dose inferred, filed as 0.5)
[17] = at 50.0 µM (retest, dose inferred, filed as 5.0)

Measured: growth inhibition

C#CCCCc1ccccc1
inactive: [1]; at 1.2 µM -67% | [1]; at 3.7 µM -68% | [1]; at 11.0 µM -68% | [1]; at 33.0 µM -43% | [1]; at 100.0 µM 66% | [2]; at 1.2 µM -29% | [2]; at 3.7 µM -24% | [2]; at 11.0 µM -28% | [2]; at 33.0 µM -9% | [2]; at 100.0 µM 57% | [3]; at 1.2 µM -65% | [3]; at 3.7 µM -72% | [3]; at 11.0 µM -55% | [3]; at 33.0 µM 23% | [3]; at 100.0 µM 67% | [4]; at 1.2 µM -48% | [4]; at 3.7 µM -45% | [4]; [16] -13% | [4]; at 11.0 µM -36% | [4]; at 33.0 µM -24% | [4]; [17] 37% | [4]; at 50.0 µM 24.1% | [4]; at 100.0 µM 65% | [5]; at 1.2 µM -21% | [5]; at 3.7 µM -12% | [5]; [16] -13% | [5]; at 11.0 µM -41% | [5]; at 33.0 µM 31% | [5]; [17] 18% | [5]; at 50.0 µM 47.4% | [6]; at 1.2 µM -36% | [6]; at 3.7 µM -39% | [6]; at 11.0 µM -31% | [6]; at 33.0 µM -17% | [7]; [16] -9% | [7]; [17] 15% | [7]; at 50.0 µM 63.6% | [8]; at 1.2 µM -7% | [8]; at 3.7 µM -5% | [8]; at 11.0 µM 4% | [8]; at 33.0 µM 2% | [9]; [16] 17% | [9]; [17] 37% | [9]; at 50.0 µM 18.1% | [10]; at 1.2 µM -31% | [10]; at 3.7 µM -33% | [10]; [16] 0% | [10]; at 11.0 µM -25% | [10]; at 33.0 µM 2% | [10]; at 50.0 µM 39.9% | [11]; at 1.2 µM -52% | [11]; at 3.7 µM -55% | [11]; at 11.0 µM -54% | [11]; at 33.0 µM -31% | [11]; at 100.0 µM 14% | [12]; at 1.2 µM -20% | [12]; at 3.7 µM -22% | [12]; at 11.0 µM -26% | [12]; at 33.0 µM 19% | [13]; at 1.2 µM -48% | [13]; at 3.7 µM -61% | [13]; at 11.0 µM -56% | [13]; at 33.0 µM -12% | [14]; [16] 15% | [14]; at 50.0 µM 26.7% | [15]; at 1.2 µM -56% | [15]; at 3.7 µM -49% | [15]; at 11.0 µM -58% | [15]; at 33.0 µM -28% | [15]; at 100.0 µM 65%
active: [5]; at 100.0 µM 98% | [6]; at 100.0 µM 94% | [8]; at 100.0 µM 73% | [10]; [17] 79% | [10]; at 100.0 µM 97% | [12]; at 100.0 µM 98% | [13]; at 100.0 µM 89% | [14]; [17] 70%

CC(=O)Nc1ccc(/C=C(\C#N)c2ccc(C)cc2)cc1
active: [4]; [17] 93% | [5]; [17] 95% | [14]; [17] 97%
inactive: [1]; at 1.2 µM -10% | [1]; at 3.7 µM 0% | [1]; at 11.0 µM -5% | [1]; at 33.0 µM -2% | [1]; at 100.0 µM 1% | [2]; at 1.2 µM 0% | [2]; at 3.7 µM -2% | [2]; at 11.0 µM -6% | [2]; at 33.0 µM -6% | [2]; at 100.0 µM 1% | [3]; at 1.2 µM -11% | [3]; at 3.7 µM -20% | [3]; at 11.0 µM -18% | [3]; at 33.0 µM -8% | [3]; at 100.0 µM -5% | [4]; at 1.2 µM -25% | [4]; at 3.7 µM -23% | [4]; [16] 30% | [4]; at 11.0 µM -23% | [4]; at 33.0 µM -13% | [4]; at 50.0 µM 28.4% | [4]; at 100.0 µM -1% | [5]; at 1.2 µM -16% | [5]; at 3.7 µM -23% | [5]; [16] 40% | [5]; at 11.0 µM -22% | [5]; at 33.0 µM -33% | [5]; at 50.0 µM 18.7% | [5]; at 100.0 µM -30% | [6]; at 1.2 µM 1% | [6]; at 3.7 µM -9% | [6]; at 11.0 µM -5% | [6]; at 33.0 µM 4% | [6]; at 100.0 µM 1% | [7]; [16] -12% | [7]; [17] 45% | [7]; at 50.0 µM 24.6% | [8]; at 1.2 µM -3% | [8]; at 3.7 µM -1% | [8]; at 11.0 µM -3% | [8]; at 33.0 µM 8% | [8]; at 100.0 µM 20% | [9]; [16] 63% | [9]; [17] 2% | [9]; at 50.0 µM 19.2% | [10]; at 1.2 µM -27% | [10]; at 3.7 µM -21% | [10]; [16] -11% | [10]; at 11.0 µM -12% | [10]; at 33.0 µM 7% | [10]; [17] 39% | [10]; at 50.0 µM 63.7% | [10]; at 100.0 µM -16% | [11]; at 1.2 µM -1% | [11]; at 3.7 µM 9% | [11]; at 11.0 µM 6% | [11]; at 33.0 µM 5% | [11]; at 100.0 µM 0% | [12]; at 1.2 µM -20% | [12]; at 3.7 µM -21% | [12]; at 11.0 µM -18% | [12]; at 33.0 µM -6% | [12]; at 100.0 µM -10% | [13]; at 1.2 µM -21% | [13]; at 3.7 µM -19% | [13]; at 11.0 µM -23% | [13]; at 33.0 µM -13% | [13]; at 100.0 µM -17% | [14]; [16] 34% | [14]; at 50.0 µM 24.6% | [15]; at 1.2 µM -18% | [15]; at 3.7 µM -9% | [15]; at 11.0 µM -17% | [15]; at 33.0 µM -3% | [15]; at 100.0 µM -16%
